For the assay, the target named is Genome polyprotein (Poliovirus type 1 (strain Mahoney)) (UniProt P03300). The assay is described as follows: inhibitors of poliovirus polymerase RNA elongation – biochemical, fluorescence polarization, total intensity, primary screen (AID 588519). As to z-score: compound at 16.7 µg/mL. The settings on record: stronger effect = lower value; for % elongation: compound at 16.7 µg/mL; for z-score: measured here: FP z-score. On the technique in general: Fluorescence polarisation rises when a labelled molecule tumbles more slowly, as on binding a larger partner.
Chain of Genome polyprotein (Poliovirus type 1 (strain Mahoney)) (P03300 1749-2209 limits assumed): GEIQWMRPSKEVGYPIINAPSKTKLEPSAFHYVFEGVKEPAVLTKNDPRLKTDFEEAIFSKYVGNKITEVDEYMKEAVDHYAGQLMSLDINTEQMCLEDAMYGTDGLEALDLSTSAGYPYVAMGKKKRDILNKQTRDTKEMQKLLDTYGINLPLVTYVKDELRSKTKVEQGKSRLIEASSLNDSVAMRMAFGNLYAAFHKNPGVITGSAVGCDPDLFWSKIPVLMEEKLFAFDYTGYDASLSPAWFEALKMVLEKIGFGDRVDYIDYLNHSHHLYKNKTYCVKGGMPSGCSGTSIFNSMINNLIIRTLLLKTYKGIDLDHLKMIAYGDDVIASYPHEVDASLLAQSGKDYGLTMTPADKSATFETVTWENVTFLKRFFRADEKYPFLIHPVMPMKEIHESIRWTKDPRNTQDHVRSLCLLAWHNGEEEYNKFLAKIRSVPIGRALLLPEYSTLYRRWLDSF

Where [1] appears, read: measured here: total intensity read-out.

SMILES strings stand for the structures. The campaign covered roughly 150,000 compounds. About 1,000 (0.67%) were called active. Rule as the data show it: active = % elongation below about 90%; inactive = the rest, inconclusive results apart. The list comes from a sample in which actives are over-represented; it also holds similar structures and randomly drawn compounds.

As to `O=C(CN1CCN(S(=O)(=O)c2ccc3[nH]c(=O)[nH]c3c2)CC1)N1CCCCCC1`, the % elongation is 86% (active) and the z-score was -1.1. Also, under setting [1], the % elongation was 93%.

Turning to `CCN(CC)C(=O)C1Sc2nnc(-c3ccccc3)n2NC1c1ccccc1` (configuration not stated), the % elongation was 101% (inactive) and the z-score amounted to 0.1. In addition, under setting [1], the % elongation was 102%.

For the molecule `Cc1ccc2nc(Nc3ccccc3)cc(C)c2c1`, the % elongation was 110% (inactive) and the z-score was determined as 0.8. The % elongation under setting [1] was 111%.

`CNC(=O)C1Cc2cc(S(=O)(=O)N3CCCC3)ccc2N1C(C)=O` (configuration not stated): the % elongation was 99% (inactive) and the z-score was -1.3. In addition, the % elongation under setting [1] is 103%.

In the case of `Cc1ccc(-n2c(C)cc(C(=O)CN3CC(C)OC(C)C3)c2C)cc1` (configuration not stated), the % elongation is 100% (inactive) and the z-score came to -0.2. In addition, the % elongation under setting [1] came to 99%.

In the case of `CCCC(Nc1cc(Cl)cc(Cl)c1)n1nnc2ccccc21` (configuration not stated), the % elongation is 104% (inactive) and the z-score worked out at 0.1. In addition, the % elongation under setting [1] worked out at 110%.

`O=c1c(Cl)c(Cl)cnn1-c1nc2ccccc2[nH]1`: the % elongation is 48% (active) and the z-score was -5.8. Also, the % elongation under setting [1] was 58%.

For `COc1ccccc1CNCc1ccc(C(=O)O)s1`, the % elongation is 108% (inactive) and the z-score was 0.4. The % elongation under setting [1] worked out at 113%.

For `Cc1ccccc1CN1CCCN(Cc2ccccc2)S1(=O)=O`, the % elongation is 103% (inactive) and the z-score was 0.1. Moreover, under setting [1], the % elongation worked out at 99%.

In the case of `Cc1c(S(=O)(=O)O)oc2c1C(=O)C(=O)c1c-2ccc2c1CCCC2(C)C`, the % elongation was 87% (active) and the z-score is -1.4. The % elongation under setting [1] came to 88%.

For `COc1ccc(OCCCn2c(C3CC(=O)N(c4ccc(F)cc4)C3)nc3ccccc32)cc1` (configuration not stated), the % elongation is 109% (inactive) and the z-score was 0.4. For the same molecule, the % elongation under setting [1] is 110%.

Turning to `O=c1[nH]c(CN2CCCC2c2ccc3c(c2)OCCO3)nc2cc(Cl)ccc12` (configuration not stated), the % elongation was 102% (inactive) and the z-score was 0. For the same molecule, the % elongation under setting [1] was found to be 104%.

As for `CC(C)(C)NC(=O)C1N(C2CC2)C(=O)C2C(C(=O)NCc3ccccc3)C3C=CC21O3` (configuration not stated), the % elongation is 103% (inactive) and the z-score stood at 0.3. Further, under setting [1], the % elongation was 104%.

On to `COc1cc(C=Nc2c(C)n(C)n(-c3ccccc3)c2=O)ccc1OC(=O)c1ccco1`, for which the % elongation is 104% (inactive) and the z-score amounted to 0.5. Under setting [1], the % elongation was 102%.

In the case of `N#Cc1c(N)n(Cc2ccc(Cl)cc2)c2nc3ccccc3nc12`, the % elongation is 75% (active) and the z-score is -4.3. For the same molecule, the % elongation under setting [1] is 85%.

Regarding `O=C(CCc1ccccc1)NCC1COC2(CCCCC2)O1` (configuration not stated), the % elongation is 106% (inactive) and the z-score is 0.3. The % elongation under setting [1] is 112%.

`COc1cccc(NC(=O)CN(C)CC(=O)Nc2ccc3c(c2)CCC3)c1`: the % elongation is 100% (inactive) and the z-score was -0.4. Moreover, the % elongation under setting [1] was 101%.

Consider `O=c1c(C=Nc2cc(Cl)ccc2O)c(O)n(C2CCCCC2)c(=O)n1C1CCCCC1`, for which the % elongation was 100% (inactive) and the z-score was determined as 0. For the same molecule, the % elongation under setting [1] was 100%.

With `O=C(O)COc1cc(Br)c(Br)c(Br)c1O`, the % elongation was 102% (inactive) and the z-score was 0.1. Besides, the % elongation under setting [1] was 92%.

In the case of `O=C(NN=c1c(=O)c2ccccc2c1=O)c1ccncc1`, the % elongation was 58% (active) and the z-score is -12.6. Also, the % elongation under setting [1] was 54%.

For `O=C(O)c1ccc2nc[nH]c2c1`, the % elongation is 100% (inactive) and the z-score was -0.4. The % elongation under setting [1] was determined as 108%.

In the case of `Cc1nc(N(CC(=O)OC2CC(C)CCC2C(C)C)S(=O)(=O)c2ccc(N)cc2)c(C)n1N` (configuration not stated), the % elongation was 102% (inactive) and the z-score stood at 0.1. Further, the % elongation under setting [1] came out at 92%.

On to `O=C(CSc1nnc(-c2c[nH]c3ccccc23)o1)NCC1CN(Cc2ccccc2)CCO1` (configuration not stated), for which the % elongation was 105% (inactive) and the z-score is 0.1. For the same molecule, the % elongation under setting [1] worked out at 109%.

For the molecule `O=C(c1ccccc1)N1CCN(c2cccc(Cl)c2)CC1`, the % elongation was 100% (inactive) and the z-score was -0.3. In addition, the % elongation under setting [1] amounted to 95%.

As to `C=CCn1ccc2c(OCC(=O)c3ccccc3)cccc2c1=O`, the % elongation is 104% (inactive) and the z-score was 0.6. Besides, the % elongation under setting [1] stood at 101%.

As to `Cc1c(NC(=O)Cc2ccc(S(=O)(=O)N3CCCCC3)cc2)c(=O)n(-c2ccccc2)n1C`, the % elongation is 102% (inactive) and the z-score was -0.1. Under setting [1], the % elongation was found to be 108%.

For the molecule `N#CCCn1c(SCC(=O)NCCSc2ccc(Cl)cc2)nc2ccccc21`, the % elongation was 101% (inactive) and the z-score was -0.2. Under setting [1], the % elongation stood at 104%.

Take `COC(=O)CC(N)c1ccc(Cl)cc1` (configuration not stated): the % elongation was 103% (inactive) and the z-score is 0.2. Also, under setting [1], the % elongation is 106%.

As for `Cc1ccc(N2C(=O)NC(=O)/C(=C\c3ccco3)C2=O)c(C)c1`, the % elongation is 99% (inactive) and the z-score was -0.2. Under setting [1], the % elongation was found to be 97%.

For `CCOC(=O)C1=C(C)NC(=O)NC1c1c(Cl)nc2c(C)cccn2c1=O` (configuration not stated), the % elongation is 104% (inactive) and the z-score was determined as 0. For the same molecule, the % elongation under setting [1] amounted to 109%.

Turning to `C=CCSc1nnc(NC(=O)CCNS(=O)(=O)c2ccccc2)s1`, the % elongation is 103% (inactive) and the z-score is 0.2. Moreover, the % elongation under setting [1] is 107%.

For `COc1cc(OC)c(N(C)C(=O)c2ccc3c(=O)n4c(nc3c2)CCCCC4)cc1Cl`, the % elongation was 105% (inactive) and the z-score came to 0.9. Also, under setting [1], the % elongation was 109%.

For `C=CCN1CCN(C(c2ccc(C)cc2)c2nnnn2C2CCCC2)CC1` (configuration not stated), the % elongation is 103% (inactive) and the z-score amounted to 0.4. Also, the % elongation under setting [1] turned out to be 102%.

In the case of `Cc1cc(Sc2nnc(C)s2)c2ccccc2n1`, the % elongation was 86% (active) and the z-score was -1.5. In addition, under setting [1], the % elongation stood at 83%.

In the case of `CCCCC(=O)Nc1sc2c(c1C#N)CCCC2`, the % elongation is 92% (inactive) and the z-score worked out at -1.4. Besides, the % elongation under setting [1] came to 100%.

In the case of `CN(C)/C=N/N=C(\Cc1nc2ccccc2[nH]1)c1ccccc1`, the % elongation is 102% (inactive) and the z-score is 0.2. For the same molecule, the % elongation under setting [1] is 106%.

On to `CC(C)OC(=O)C(C)n1cnc2sc(-c3ccccc3)cc2c1=O` (configuration not stated), for which the % elongation was 104% (inactive) and the z-score is 0. Further, the % elongation under setting [1] is 105%.

Turning to `CCOc1ccc(NC(=O)c2c(NC(=O)Cc3ccccc3)sc3c2CCCCC3)cc1`, the % elongation is 75% (active) and the z-score was -5. For the same molecule, under setting [1], the % elongation was found to be 78%.

As to `Cc1ccc(Cn2c(CNC(=O)c3ccccc3)nc3ccccc32)cc1`, the % elongation is 100% (inactive) and the z-score was -0.3. The % elongation under setting [1] was found to be 104%.

(Values after PubChem BioAssay AID588519 (ICCB-Longwood Screening Facility, Harvard Medical School, 2011).)
